Screens: PubChem BioAssay, National Center for Advancing Translational Sciences (NCATS)
SARS PLpro yeast: SARS-CoV PLP inhibition in yeast | 330,000 compounds, 0.19% hits | AID 485353 | S. cerevisiae expressing SARS-CoV PLpro, growth rescue | Potency, µM (doses to about 32.9 µM), hits mostly activators; also: nearly all actives have a fitted effect of over 55% in size
NS1 inh: blocks influenza NS1 protein function; 270,000 compounds, 0.4% hits; AID 2326; Potency, µM (doses to about 46.1 µM); also: actives are rising curves; nearly all actives have a fitted effect of over 50% in size
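S. cerevisiae expressing influenza A NS1, grown in glucose, washed, then diluted 1:100 into pH 6.0 -URA galactose medium with 23 nl compound. Growth recovery read as OD600; NS1-free strain serves as control.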
RE007 growth inh: less growth of the S. pombe RE007 Vpr strain; S. pombe RE007 Vpr strain, BacTiter-Glo ATP luminescence, 24 h; Potency, µM (titrated, usually from 92.2 µM), most hits filed as inhibitors; 360,000 compounds, 0.21% hits; active = well fitted falling curve with a large enough effect; inconclusive = small, poorly fitted or top-dose-only effect; inactive = no such curve, though single readings can be large or run the other way; also: nearly all actives have a fitted effect of over 50% in size
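Fission yeast strain RE007, carrying one chromosomally integrated HIV-1 vpr copy, was seeded at OD 0.01 in PMG+AL medium with 23 nL pinned compound. After 24 h at 30 °C and 99% humidity, viability was read by BacTiter-Glo luminescence.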
Pf growth 48h: P. falciparum growth inhibition at 48 hours (one generation) | Potency, µM (top dose mostly 28.7 µM), most hits filed as inhibitors | AID 504832 | 310,000 compounds, 5.9% hits | P. falciparum luciferase growth in erythrocytes, 48 h; active = well fitted inhibition curve with a large enough effect; inconclusive = small, poorly fitted or top-dose-only effect, or another doubt; inactive = no such curve, though single readings can be large or run the other way
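Cell-based growth assay: transgenic P. falciparum expressing firefly luciferase, cultured in red cells within RPMI 1640 containing 0.5% w/v Albumax, 24 mM bicarbonate and gentamycin. A drop in luciferase activity indicates inhibition.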
Pf growth 96h: P. falciparum growth inhibition at 96 hour, primary screen for plastid delayed-death inhibitors. 320,000 compounds, 6.9% hits. Potency, µM (highest dose often 28.7 µM), actives largely listed as inhibitors. P. falciparum luciferase reporter growth, 96 h; active = well fitted inhibition curve with a large enough effect; inconclusive = small, poorly fitted or top-dose-only effect, or another doubt; inactive = no such curve, though single readings can be large or run the other way
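Two-generation exposure (96 h) targets delayed-death phenotype. Reporter parasites carrying integrated firefly luciferase, in red cells at 2% hematocrit and 0.05% parasitemia final, kept at 37 C, 5% CO2; luminescence loss indicates inhibition.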
Hits are given with their value; [ ] = remark or other dose. Compounds with a hit are over-represented: about 9.5% of the library has one in this group of screens. Unless noted, calls follow the shape of the full dose curve.

What do the screens show for `COc1ccc(S(=O)(=O)N(CC(=O)N/N=C/c2cccs2)c2ccc(C)cc2)cc1OC`?
SARS PLpro yeast: inactive; NS1 inh: inconclusive; RE007 growth inh: inactive; Pf growth 48h: inactive

Results for CSc1ncccc1C(=O)N1CCCC(N2CCN(c3ccccc3C)CC2)C1 (stereo not drawn) ?
RE007 growth inh: inactive

How did COc1ccc(C(=O)C(C)Sc2nnc(C3CC3)n2C2CC2)cc1 (stereo not drawn) do in these assays?
SARS PLpro yeast: inactive; RE007 growth inh: inactive; Pf growth 48h: inactive; Pf growth 96h: inactive

Results for C=CCn1c(SCc2cc(=O)n3ccsc3n2)nc2scc(C3CC3)c2c1=O ?
SARS PLpro yeast: inactive; NS1 inh: inactive; RE007 growth inh: inactive; Pf growth 48h: inconclusive; Pf growth 96h: 4.1µM

How did Cc1ccccc1NC(=O)Nc1nc(C(N)C2CCCCC2)cs1 (stereo not drawn) do in these assays?
RE007 growth inh: inactive[18.4 µM]

Results for Oc1cc(Br)ccc1C=Nc1ccc(N2CCCCC2)cc1 ?
SARS PLpro yeast: inactive; NS1 inh: inactive; RE007 growth inh: inactive; Pf growth 48h: 8.3µM; Pf growth 96h: 8.3µM

What do the screens show for `CC1=C(C(=O)Nc2ccccc2C)C(c2ccccc2)NC(=O)N1` (stereo not drawn)?
SARS PLpro yeast: inactive; NS1 inh: inactive; RE007 growth inh: inactive; Pf growth 96h: inactive

Results for CCOC(=O)/C(C#N)=C/c1c(N2CCN(CC)CC2)nc2c(C)cccn2c1=O ?
SARS PLpro yeast: inactive; NS1 inh: inactive; RE007 growth inh: inactive; Pf growth 48h: inactive; Pf growth 96h: inactive

What do the screens show for `COc1ccc(C(C)C)cc1S(=O)(=O)N1CCC(C(=O)N2CCN(C)CC2)CC1`?
SARS PLpro yeast: inactive; NS1 inh: inactive; RE007 growth inh: inactive; Pf growth 48h: inactive; Pf growth 96h: inactive

How did Nc1nc(N)c2cc([N+](=O)[O-])ccc2n1 do in these assays?
RE007 growth inh: inactive

Results for COc1cc(Cn2c(N)c(C#N)c3nc4ccccc4nc32)cc(OC)c1 ?
SARS PLpro yeast: inactive; NS1 inh: inactive; RE007 growth inh: inactive; Pf growth 48h: inconclusive; Pf growth 96h: 2.3µM

How did O=[N+]([O-])c1ccc(N2CCN(c3ccccn3)CC2)c(Cl)c1 do in these assays?
SARS PLpro yeast: inactive; NS1 inh: inactive; RE007 growth inh: inactive; Pf growth 48h: inconclusive; Pf growth 96h: inconclusive

How did COc1ccc2[nH]c(=O)c(CN(CCN3CCCC3)C(=O)Nc3ccccc3Cl)cc2c1 do in these assays?
SARS PLpro yeast: inactive; NS1 inh: inactive; RE007 growth inh: inactive; Pf growth 48h: inconclusive; Pf growth 96h: inactive

How did CC(C)[C@@H]1O[C@H](CCc2ccccc2)CC2=C1C(=O)OC(C)(C)O2 do in these assays?
RE007 growth inh: inactive

How did O=[N+]([O-])c1ccc(S(=O)(=O)c2ccccc2)nc1 do in these assays?
SARS PLpro yeast: inactive; NS1 inh: inactive; Pf growth 48h: 2.9µM; Pf growth 96h: 1.7µM

Results for O=C(CSc1nc(N2CCOCC2)nc(N2CCOCC2)n1)Nc1ccccc1F ?
SARS PLpro yeast: inactive; NS1 inh: inactive; RE007 growth inh: inactive; Pf growth 48h: inactive; Pf growth 96h: inconclusive

What do the screens show for `COC(=O)C(CC(=O)c1ccc(C)cc1)n1nc(C)cc1C` (stereo not drawn)?
SARS PLpro yeast: inactive; NS1 inh: inactive; RE007 growth inh: inactive; Pf growth 48h: inactive; Pf growth 96h: inconclusive

What do the screens show for `Cn1c(SCC(=O)Nc2ccc(N3CCOCC3)c(Cl)c2)nnc1C(O)c1ccccc1` (stereo not drawn)?
SARS PLpro yeast: inactive; NS1 inh: inactive; RE007 growth inh: inactive; Pf growth 48h: inconclusive; Pf growth 96h: inactive

How did COC(=O)c1ccc(NC(=O)CSc2nnc(COc3ccc4c(c3)CCCC4)o2)cc1 do in these assays?
SARS PLpro yeast: inactive; NS1 inh: inactive; RE007 growth inh: inactive; Pf growth 48h: inactive; Pf growth 96h: 1.9µM

How did Cc1cccc(C)c1NC(=O)CN(C)C(=O)COc1cccc2c1OC(C)(C)C2 do in these assays?
SARS PLpro yeast: inactive; RE007 growth inh: inactive; Pf growth 48h: inconclusive; Pf growth 96h: inactive

What do the screens show for `C#CCOCCOCCOCCNc1nc(N2CCN(C(=O)Cn3cc(CCCN=C(N)N)nn3)CC2)nc(N2CCN(C(=O)[C@H]([C@@H](C)O)n3cc(CCCCN)nn3)CC2)n1`?
SARS PLpro yeast: inactive; RE007 growth inh: inactive; Pf growth 48h: inactive; Pf growth 96h: 10µM

How did O=C(Nc1cccc(Cl)c1)Nc1ccc(Br)cc1F do in these assays?
SARS PLpro yeast: inactive; NS1 inh: inactive; RE007 growth inh: inactive; Pf growth 48h: inconclusive; Pf growth 96h: inconclusive

How did CC1Oc2cc3c(-c4c(O)cc(O)c5c(O)c6c(cc45)OC(C)C(C)C6=O)c(O)cc(O)c3c(O)c2C(=O)C1C (stereo not drawn) do in these assays?
SARS PLpro yeast: inactive; NS1 inh: inactive; RE007 growth inh: inactive; Pf growth 48h: 0.37µM; Pf growth 96h: 0.52µM

Results for COc1ccc(C(=O)N(CC2CCCO2)C(C(=O)NC2CCCC2)c2ccc(Cl)cc2)cc1OC (stereo not drawn) ?
SARS PLpro yeast: inactive; NS1 inh: inactive; RE007 growth inh: inactive; Pf growth 48h: 12µM; Pf growth 96h: 6.6µM

How did Cc1cccc(N2CCN(C(=O)c3cccc(S(=O)(=O)N4CCOCC4)c3)CC2)c1C do in these assays?
SARS PLpro yeast: inactive; RE007 growth inh: inactive; Pf growth 48h: inconclusive; Pf growth 96h: inconclusive

How did CCN(CC)CCN1C(=O)c2cccc3cc(N)cc(c23)C1=O do in these assays?
SARS PLpro yeast: inactive; NS1 inh: inactive; RE007 growth inh: inactive; Pf growth 48h: inconclusive; Pf growth 96h: inconclusive

How did CCC(C)(C)n1nnnc1C(c1cc2cc(OC)ccc2[nH]c1=O)N1CCc2ccccc21 (stereo not drawn) do in these assays?
SARS PLpro yeast: inactive; NS1 inh: inconclusive; RE007 growth inh: inactive; Pf growth 48h: 10.4µM; Pf growth 96h: inactive

How did N=c1n(CCN2CCCCC2)c2ccccc2n1CC(=O)c1cccc([N+](=O)[O-])c1 do in these assays?
NS1 inh: inactive; RE007 growth inh: inactive; Pf growth 48h: 1.9µM; Pf growth 96h: inconclusive

Results for O=C1CCCN1CCC1CCN(C2CC(=O)N(c3ccc(Cl)cc3)C2=O)CC1 (stereo not drawn) ?
NS1 inh: inactive; RE007 growth inh: 5µM; Pf growth 48h: inactive; Pf growth 96h: inactive

What do the screens show for `CNC(=O)Nc1ccc2snnc2c1`?
SARS PLpro yeast: inactive; NS1 inh: inactive; RE007 growth inh: inactive; Pf growth 96h: 12µM

What do the screens show for `COc1ccc(C)cc1Nc1n[n+](C)c(-c2ccc(O)cc2O)s1`?
SARS PLpro yeast: inactive; NS1 inh: inactive; RE007 growth inh: inactive; Pf growth 48h: inconclusive; Pf growth 96h: inconclusive

Results for Cc1ccsc1C(=O)N1CC=C(c2ccccc2)CC1 ?
SARS PLpro yeast: inactive; RE007 growth inh: inactive; Pf growth 48h: inconclusive; Pf growth 96h: inactive

What do the screens show for `CCC(C)(C)C1CCc2[nH]nc(C(=O)NCCN3CCOCC3)c2C1` (stereo not drawn)?
SARS PLpro yeast: inactive; RE007 growth inh: inactive; Pf growth 48h: inconclusive; Pf growth 96h: inconclusive

What do the screens show for `ClCc1nnc(-c2ccccc2)o1`?
SARS PLpro yeast: inactive; NS1 inh: inactive; RE007 growth inh: inactive; Pf growth 48h: 2.9µM; Pf growth 96h: inactive
